Hits are enriched below; roughly 10% of the tested compounds scored in any of these assays.
GLS inh = qHTS for Inhibitors of Glutaminase (GLS) | Glutaminase kidney isoform, mitochondrial (Homo sapiens), O94925 | GLS enzymatic activity, qHTS titration | Potency, µM (doses to about 45.5 µM), for the others: at the highest dose activity change, negative = inhibition, usual class: inhibitors | 0.21% of 410,000 active; further: on the % scale 0 is the no-effect control and ±100 the full control effect
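hKGA; 45 mM KH2PO4 pH 8.2 + 0.02% Tween-20; cpd via pin tool; 1 mM Gln soln; GluOx/HRP/Amplex Red; RT 30 min; fluor. t0 & final.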
G9a block = qHTS Assay for Inhibitors of Histone Lysine Methyltransferase G9a; Histone-lysine N-methyltransferase EHMT2 (Homo sapiens), Q96KQ7; G9a H3K9 monomethylation, AlphaScreen, 2 h; Potency, µM (top dose mostly 102 µM), inactives show top-dose activity, negative = inhibition, usual class: inhibitors; 8.8% of 350,000 active; AID 504332, 2011; further: on the % scale 0 is the no-effect control and ±100 the full control effect; nearly all actives have a fitted effect of over 75% in size
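AlphaScreen read-out: biotin-H3K9 peptide (500 nM) methylation by 20 nM enzyme with 20 uM SAM, 2 h at room temperature after 15 min compound preincubation; anti-monomethyl H3K9 antibody plus donor/acceptor beads, 10 min dark.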
BAZ2B inh = qHTS Assay for Inhibitors of BAZ2B; 4.4% of 360,000 active; AlphaScreen BAZ2B-H3K14Ac peptide displacement; AID 504333, 2011; Potency, µM (titrated, usually from 114 µM), for inactives: at the top dose activity change, negative = inhibition, usual class: inhibitors; further: on the % scale 0 is the no-effect control and ±100 the full control effect; nearly all actives have a fitted effect of over 60% in size
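BAZ2B (50 nM) with biotin-H3(5-23)K14Ac peptide (50 nM) in PBS pH 7.4, 0.01% Tween-20, preformed 30 min, then compound 30 min at room temperature; top concentration 110uM. AlphaScreen streptavidin donor/nickel chelate acceptor beads (10 ug/mL final), 20 min dark, signal read.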
HP1b chromo inh = HTS for Inhibitors of HP1-beta Chromodomain Interactions with Methylated Histone Tails; AlphaScreen HP1-beta / biotin-H3K9me3 peptide binding; Potency, µM (highest dose often 114 µM), inactives show top-dose activity change, negative = inhibition, actives largely listed as inhibitors; 0.56% of 390,000 active; AID 540317, 2011; further: nearly all actives have a fitted effect of over 70% in size
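HP1-beta protein (50 nM final) preincubated 30 min at room temperature with biotinylated H3(1-18)K9me3 peptide (50 nM) in PBS pH 7.4, 0.01% Tween-20, then compound added for 30 min. AlphaScreen streptavidin donor/nickel chelate acceptor beads (10 ug/mL final), 30 min dark, luminescence read.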
JMJD2A Tudor inh = qHTS Assay for Inhibitors of JMJD2A-Tudor Domain; 4.4% of 390,000 active; Potency, µM (top dose mostly 114 µM), without a hit: at the top dose activity change, negative = inhibition, most hits filed as inhibitors; AlphaScreen JMJD2A-Tudor / H3K4me3 peptide binding; Lysine-specific demethylase 4A (Homo sapiens), O75164; further: on the % scale 0 is the no-effect control and ±100 the full control effect; nearly all actives have a fitted effect of over 50% in size
The depositor's hits bear a star; ? = inconclusive; · = not tested or not shown; [ ] = another dose, or the depositor's remark. The call rests on the fitted dose curve; in most records, active means well fitted curve in the direction sought with a large enough effect; inconclusive means small, poorly fitted or top-dose-only effect, or another doubt; inactive means no such curve, though single readings can be large; an effect the other way counts as inactive or inconclusive. Potency means the concentration at half of the fitted maximal effect.

SMILES	GLS inh	G9a block	BAZ2B inh	HP1b chromo inh	JMJD2A Tudor inh
NC(=O)NC(=O)CC1S/C(=N/N=C2/NC(=O)CS2)NC1=O (stereo not given)	1%	5µM*	20µM*	21%	28µM*
CC(=O)Nc1ccc(NC(=O)CSc2nnc(NC(=O)Cc3ccc(F)cc3)s2)cc1	7%	22%	-16%	19%	1%
Nc1ccc(NC(=S)Nc2ccccc2)cc1	5%	-3%[12.7 µM]	-9%	15%	-27%
CNCCCC1Sc2ccccc2Oc2ccccc21 (stereo not given)	-16%	7.9µM*	?	-34%	8.9µM*
CCOC(=O)C1Sc2ccccc2NC1=O (stereo not given)	-9%	14%	0%	38%	-8%
CC(C)c1ccc(C2CC(=O)N3CN(Cc4ccco4)CSC3=C2C#N)cc1 (stereo not given)	-4%	2.8µM*	50µM*	?	40µM*
CCOc1ccc(/C=N/NC(=O)c2cc(-c3ccco3)nc3ccccc23)cc1	-1%	14%[59 µM]	8%	33%	-10%
O=C(c1ccccc1)c1c[nH]c(C(=O)NNc2ccccc2)c1	-20%	10µM*	-21%	25%	-9%[11.4 µM]
Cc1ccc(C2c3c(oc4cc(C)c(C)cc4c3=O)C(=O)N2CCCN2CCOCC2)cc1 (stereo not given)	1%	40µM*	-1%	24%	-29%
COc1ccc(-c2n[nH]c(C(F)(F)F)c2-c2cc3ccccc3o2)c(O)c1	9%	-7%	-34%	3%	?
COc1ccc(C(=O)NNC(=O)CSc2nc(C(C)C)nc3ccccc23)cc1	1%	9%	1%	36%	-9%
S=C(Nc1ccccn1)c1ccccn1	50%	?	10µM*	13µM*	5µM*
COc1ccc(NC(=O)Cc2ccc(C)c(C)c2)cc1S(=O)(=O)N1CCCCC1	3%	·	·	9%	-15%
Cc1ccc(S(=O)(=O)N2CCOCC2)cc1C(=O)OCC(=O)c1c(N)n(C)c(=O)n(C)c1=O	10%	·	·	44%	-5%
O=C(Nc1cccc(F)c1)c1ccc(-c2ccccc2Cl)o1	-7%	56µM*	?	50%	17%
CCC(C)(C)n1nnnc1C(c1cc2ccc(C)cc2[nH]c1=O)N(Cc1cccnc1)Cc1ccco1 (stereo not given)	2%	50µM*	?	-8%	?
COc1ccc(NC(=O)CSc2ncnc3c2nnn3-c2ccc(F)cc2)c(OC)c1	0%	39%	9%	35%	-8%
CCN(CC)Cc1cc(C(=O)O)c(C)o1	3%	0%	-11%	52%	-3%
Cc1cc(C)cc(N(C(=O)c2sc(C)nc2C)C(C(=O)NC(C)(C)C)c2ccncc2)c1 (stereo not given)	1%	9%	·	39%	-6%
O=C1CN(CN2CCCCC2)C(=O)CN1CN1CCCCC1	-15%	·	·	·	·
COc1ccc2ccccc2c1C1CC(=O)N2CN(C3CCCCC3)CSC2=C1C#N (stereo not given)	-17%	1.6µM*	?	?	?
Cc1ccccc1-c1nccc(NCc2cccnc2)n1	·	1%[0.501 µM]	·	·	·
Cc1ccc(NC2=C(Cl)C(=O)OC2OC(=O)c2ccc(C)cc2)cc1 (stereo not given)	1%	4%[59 µM]	-25%	1%	-29%
O=C(c1ccc([N+](=O)[O-])cc1)c1cc2ccc(O)cc2oc1=O	6%	50µM*	-25%	14%	-12%
CCOc1cc(CNc2ccc3c(c2)OCCO3)cc(Br)c1OCC(N)=O	-1%	13µM*	45µM*	-39%	50µM*
SMILES	GLS inh	G9a block	BAZ2B inh	HP1b chromo inh	JMJD2A Tudor inh
COc1ccc(NC(=S)NNC(=O)C2CC2c2ccc(C)cc2)cc1 (stereo not given)	11%	45µM*	-4%	23%	8%[57.1 µM]
CCOc1ccc2nc(SCC(=O)NCc3ccccc3)[nH]c2c1	-14%	-8%[0.501 µM]	6%	24%	-5%
CCC(C)[C@H](NC(=O)OC(C)(C)C)C(=O)N/N=C/c1ccc2cc(OC)ccc2n1 (stereo not given in full)	0%	-5%[59 µM]	0%	30%	-15%
O=C(CSc1nc2ccccc2s1)Nc1cc(C(=O)O)cc(C(=O)O)c1	-3%	25µM*	5%	37%	-20%
CC(=O)C1=C(c2ccc(Br)cc2)C(=O)c2ccccc2C1=O	5%	35µM*	25µM*	25µM*	22µM*
O=C(CSc1nc(-c2ccccc2)c(-c2ccccc2)[nH]1)N1CCN(S(=O)(=O)c2ccccc2)CC1	-20%	3.2µM*	-35%	-1%	?
CNC(C)C#Cc1ccc2oc3cccc(OC)c3c(=O)c2c1 (stereo not given)	12%	45µM*	-23%	27%	-15%
CCNCc1nc2cc(OC)c(OC)cc2c(=O)[nH]1	5%	?	50µM*	33%	-13%
O=C(NC(=S)Nc1ccc(N2CCOCC2)cc1)c1ccco1	27%	?	-5%	-15%	-29%
COc1ccc(C2NCCc3c2[nH]c2ccccc32)cc1CN1CCc2cc(OC)c(OC)cc2C1C (stereo not given)	-4%	45µM*	?	4%	-24%[11.4 µM]
COc1ccc(-c2oc3ccccc3c2C(=O)Oc2ccccc2)cc1	2%	204%	51%	205%	135%
COc1ccc(C(=O)/C=C/c2cn(CC(O)CN3CCN(C)CC3)c3ccccc23)cc1OC (stereo not given)	9%	-23%	-24%	9%	-17%
Cc1ccccc1Nc1c(-c2cccnc2)nc2ccccn12	4%	4%	-31%	38%	-7%[11.4 µM]
CC1(c2nnc(-c3ccc(Cl)cc3)o2)CC(c2ccncc2)=NO1 (stereo not given)	4%	6%[59 µM]	2%	22%	-14%
COc1ccc(C(=O)/C=C/c2cn(CC(O)CN3CCCCCC3)c3ccccc23)cc1OC (stereo not given)	0%	?	28µM*	-18%	?
CCCCOc1ccc(C(=O)N(Cc2ccc(N(C)C)cc2)Cc2ccco2)cc1	-5%	11µM*	10µM*	?	20µM*
CCOC(=O)C1=CCN(S(=O)(=O)c2ccc(C)cc2)C1c1ccc(Br)cc1 (stereo not given)	-2%	·	·	·	·
O=Nc1c(-c2c(O)[nH]c3ccccc23)[nH]c2ccccc12	·	8.9µM*	·	·	·
COC(=O)C1=C(C)N(Cc2ccco2)C(=O)/C1=C\c1ccc([N+](=O)[O-])cc1	-3%	18µM*	?	-9%	?
COc1ccc(OC)c(NS(=O)(=O)Cc2ccccc2)c1	·	35µM*	?	·	·
CCOc1ccccc1N1CC(C(=O)NCCc2ccc(S(N)(=O)=O)cc2)CC1=O (stereo not given)	-10%	27%[59 µM]	12%	22%	-7%
O=c1[nH]n(CCO)c(=O)c2cccnc12	13%	?	?	-14%	56µM*
CCC(=O)N1c2ccc(S(=O)(=O)CCC(=O)NCCC3=CCCCC3)cc2CC1C (stereo not given)	8%	32%[0.501 µM]	3%	16%	-22%
CCCCCCNC(=O)c1c(O)c2cccc3c2n(c1=O)CCC3	5%	3%[2.33 µM]	30%	220%	123%

Bioassay records as filed in PubChem.
